Experimental findings from PubChem BioAssay (NCI) are described below.

This is part of a sample that, as a whole, favours compounds with a hit. Of some 83,000 tested, about 20% had one in any assay.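 Assay: single dose, 48 h. Readout: percent growth (0 = no net growth; negative = cell death). Active: <10.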 A number with no mark means an inactive call. The source made the active and inactive calls.

Test systems include T-47D breast; BT-549 breast; MDA-MB-435 melanoma; SW-620 colon; MCF7 breast; HCT-116 colon; HCC-2998 colon; KM12 colon.
What all share (assay): NCI-60 one-dose screen, 48 h (100 = growth as untreated, 0 = no growth, -100 = all killed)
What all share (conditions): 10 µM unless noted

In the case of `CC(=O)[C@H]1CC[C@H]2[C@@H]3CC[C@H]4CC=CC[C@]4(C)[C@H]3CC[C@]12C`, the growth in the test on T-47D breast was 95.2%; with BT-549 breast, 102%; in the test on MDA-MB-435 melanoma it was 101%; with SW-620 colon, 101%; in the test with MCF7 breast, 114%; in the test on HCT-116 colon it was 84.8%. In addition, the growth in the test with HCC-2998 colon was 97.2%; in the test with KM12 colon it was 113%.

With `CC1(C)C(N(O)C(=O)Nc2ccc(Cl)cc2)N(c2ccc(Cl)cc2)C(=O)N1CC(=O)N/N=C/C=C/c1ccc([N+](=O)[O-])o1` (stereo not drawn), the growth with T-47D breast was 34.3%; in the test on BT-549 breast it was -19.1% (active); in the test with MDA-MB-435 melanoma, -15.3% (active); in the test with SW-620 colon, -15.7% (active); with MCF7 breast, 7.37% (active); in the test with HCT-116 colon it was -98.1% (active). The growth in the test on HCC-2998 colon was -90.6% (active); with KM12 colon it was 23.1%.

Take `CC1(C)CC[C@]2(C(=O)N3CCNCC3)CC[C@]3(C)C(=CC[C@@H]4[C@@]5(C)CCC(=O)C(C)(C)[C@@H]5CC[C@]43C)[C@@H]2C1`: the growth in the test with T-47D breast was 102%; in the test with BT-549 breast, 106%; in the test with MDA-MB-435 melanoma, 105%; in the test with SW-620 colon, 106%; in the test on MCF7 breast, 98.6%; with HCT-116 colon it was 101%. Also, the growth was 106% with HCC-2998 colon and 111% with KM12 colon.

For the molecule `C=CCn1c(SCC(=O)Nc2ccc(C(=O)/C=C/c3ccc(Cl)cc3)cc2)nnc1-c1ccc(Cl)cc1`, the growth is 76% in the test with T-47D breast; 82.5% in the test with BT-549 breast; 96.7% in the test with MDA-MB-435 melanoma; 97.9% in the test on SW-620 colon; 43.2% in the test on MCF7 breast; -17.8% (active) in the test on HCT-116 colon. Also, the values for the growth in the test on HCC-2998 colon and in the test with KM12 colon were 90.4% and 94.2%, respectively.

As for `COc1cc(C2CC(c3ccc(Cl)cc3)=NN2C=O)ccc1OS(=O)(=O)c1ccc(C)cc1` (stereo not drawn), the growth in the test on T-47D breast is 77%; with BT-549 breast it was 83.2%; in the test with MDA-MB-435 melanoma, 90.2%; with SW-620 colon, 87.2%; in the test on MCF7 breast, 78.9%; in the test with HCT-116 colon, 81.1%. The growth in the test on HCC-2998 colon was 104%; with KM12 colon it was 93.4%.

Consider `CCCCn1cnc(-c2cc(-c3ccccc3)cc(C(F)(F)F)c2)n1`, for which the growth was 93.7% in the test on T-47D breast; 100% with BT-549 breast; 105% in the test with MDA-MB-435 melanoma; 96% in the test on SW-620 colon; 99.6% in the test on MCF7 breast; 96.7% with HCT-116 colon. The growth in the test with HCC-2998 colon is 108%; in the test with KM12 colon, 101%.

With `COc1ccc(/C=C/C(=O)c2ccc(NC(=O)CSc3nnc(-c4ccc(Cl)cc4)n3-c3ccccc3)cc2)cc1`, the growth in the test with T-47D breast was 77.2%; in the test on BT-549 breast, 93%; in the test on MDA-MB-435 melanoma, 94.4%; in the test with SW-620 colon, 110%; with MCF7 breast it was 70.3%; in the test with HCT-116 colon, 36.4%. The growth with HCC-2998 colon was 103%; in the test on KM12 colon it was 94.5%.

For the molecule `CCNS(=O)(=O)c1ccc(C)cc1`, the growth in the test on T-47D breast is 106%; with BT-549 breast, 114%; in the test with MDA-MB-435 melanoma, 111%; in the test with SW-620 colon, 107%; in the test with MCF7 breast, 94.9%; with HCT-116 colon, 113%. The figures for the growth with HCC-2998 colon and with KM12 colon were 106% and 108%, respectively.

On to `Cc1ccc(N=CNN=C(N)N)cc1`, for which the growth was 98.8% in the test with T-47D breast; 108% in the test on BT-549 breast; 112% in the test on MDA-MB-435 melanoma; 108% with SW-620 colon; 99% in the test on MCF7 breast; 103% with HCT-116 colon. Moreover, the values for the growth in the test on HCC-2998 colon and in the test on KM12 colon were 108% and 107%, respectively.

`CC1=NOCC(=O)N1`: the growth in the test with T-47D breast was 99.1%; in the test with BT-549 breast it was 104%; with MDA-MB-435 melanoma it was 100%; in the test with SW-620 colon, 103%; in the test with MCF7 breast it was 98.6%; with HCT-116 colon, 98.5%. For the same molecule, the results for the growth in the test on HCC-2998 colon and with KM12 colon were 116% and 107%, respectively.

For the molecule `COc1ccc(C(=O)c2c(N)nc3n2CCCC3)cc1OC`, the growth in the test with T-47D breast is 101%; in the test with BT-549 breast, 93.9%; with MDA-MB-435 melanoma it was 104%; in the test on SW-620 colon, 101%; with MCF7 breast it was 99%; in the test on HCT-116 colon, 91.9%. Moreover, the growth in the test on HCC-2998 colon was 114%; with KM12 colon, 101%.

In the case of `CC(C)N=C1CCCC1C(=S)SSC(=S)C1CCCC1=NC(C)C` (stereo not drawn), the growth was 47% in the test with T-47D breast; 82.2% in the test with BT-549 breast; 61.7% in the test with MDA-MB-435 melanoma; 74.9% in the test with SW-620 colon; 56.9% with MCF7 breast; 51.4% with HCT-116 colon. Further, the figures for the growth with HCC-2998 colon and in the test with KM12 colon were 116% and 101%, respectively.

Turning to `Nc1nc(N)c2c(n1)NC(c1sc(Cl)nc1Cl)CC(c1ccccc1)=N2` (stereo not drawn), the growth in the test on T-47D breast is 43.6%; in the test with BT-549 breast, 44.5%; with MDA-MB-435 melanoma, 2.29% (active); with SW-620 colon it was 19.3%; in the test on MCF7 breast, 31.3%; with HCT-116 colon, 21.4%. Further, the values for the growth in the test with HCC-2998 colon and in the test on KM12 colon were 74.3% and 47.9%, respectively.

With `COc1ccc(-c2cnc3ccnn3c2-c2cc(OC)c(OC)c(OC)c2)cc1`, the growth is 22.2% with T-47D breast; 66.7% in the test on BT-549 breast; -38.5% (active) in the test on MDA-MB-435 melanoma; 16.1% with SW-620 colon; 25.4% in the test with MCF7 breast; 27.5% with HCT-116 colon. The growth was 80.8% in the test with HCC-2998 colon and 16.1% with KM12 colon.

Take `COc1cc2c(cc1OC)C(=O)OC2`: the growth in the test with T-47D breast is 98.5%; in the test on BT-549 breast it was 118%; in the test on MDA-MB-435 melanoma it was 103%; with SW-620 colon it was 104%; with MCF7 breast, 105%; in the test with HCT-116 colon it was 111%. Moreover, the growth was 118% in the test with HCC-2998 colon and 113% in the test with KM12 colon.

Take `CCCCCCCCCCCC1=NC(C)(C)CN1C(C)(C)CO`: the growth in the test with T-47D breast was 45.3%; with BT-549 breast, 76.6%; in the test with MDA-MB-435 melanoma it was -25.2% (active); in the test on SW-620 colon, 10.8%; with MCF7 breast, 24.3%; in the test on HCT-116 colon, 8.08% (active). In addition, the growth was -75.5% (active) in the test with HCC-2998 colon and -10.2% (active) with KM12 colon.
